Most compounds without a hit are left out; they make up all but 31% or so of the library.
CYP2C9 inhib: human CYP2C9 inhibition. P11712. CYP2C9 Supersomes, luciferin-H conversion, luminescence. inhibition, % at 5 µM. actives 20% (n = 96,000). AID 777;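 active = blocking of liver enzyme CYP2C9 beyond about 50% at 5 µM, limit read from the data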
Target sequence (P11712 whole entry, looked up): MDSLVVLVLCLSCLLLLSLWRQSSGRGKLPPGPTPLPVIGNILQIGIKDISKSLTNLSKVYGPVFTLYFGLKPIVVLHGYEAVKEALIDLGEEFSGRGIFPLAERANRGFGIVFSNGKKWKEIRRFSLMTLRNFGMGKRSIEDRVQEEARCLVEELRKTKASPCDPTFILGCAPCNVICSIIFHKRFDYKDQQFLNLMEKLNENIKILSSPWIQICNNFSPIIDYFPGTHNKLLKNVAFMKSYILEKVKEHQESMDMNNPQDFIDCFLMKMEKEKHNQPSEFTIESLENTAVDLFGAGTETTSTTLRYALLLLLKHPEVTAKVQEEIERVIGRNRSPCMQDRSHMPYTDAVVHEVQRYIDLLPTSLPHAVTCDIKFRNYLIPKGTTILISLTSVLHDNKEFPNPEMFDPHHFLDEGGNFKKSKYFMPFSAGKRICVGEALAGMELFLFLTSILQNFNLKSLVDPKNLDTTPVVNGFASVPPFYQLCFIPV
CYP2C9 activ: increases human cytochrome P450 2C9 activity; recombinant CYP2C9, luciferin-H conversion, luminescence; stronger effect = higher value; factor 1 = untreated enzyme, 0 = blocked; actives 1.4% (n = 96,000); P11712; activation factor at 5 µM; AID 1024;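 active = activation factor of 2 or more for CYP2C9 at a 5 µM dose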;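 also: 0 = sulfaphenazole-blocked wells and 1 = vehicle-only wells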
CYP2C19 inhib: human CYP2C19 inhibition; actives 21% (n = 96,000); P33261; AID 778; inhibition, % at 5 µM; CYP2C19 Supersomes, luciferin-H EGE luminescence, 30 min;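 active = CYP2C19 inhibition above a set limit at 5 µM in the primary screen, cut at about 50% in these data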;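 also: plate controls were negative control wells for no effect and 2.5 mM tranylcypromine positive control for full effect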
PLAP act: activates human placental alkaline phosphatase | P05187 | purified PLAP enzyme, luminescent substrate read-out; stronger effect = higher value | activation fold at 20 µM | actives 1.2% (n = 96,000) | AID 696; in the data active = activation fold above about 2
CYP2C19 act: cytochrome P450 2C19 (human) activation; P33261; recombinant CYP2C19, luciferin-H EGE luminescence; stronger effect = higher value; 0 = fully inhibited enzyme, 1 = untreated enzyme; activation factor at 5 µM; 96,000 tested, under 10 active; AID 1025;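 active = activation factor of at least 2 at 5 µM in the primary screen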;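 also: 0 = wells with 2.5 mM tranylcypromine and 1 = vehicle-only wells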
* = called active by the depositor.

SMILES	CYP2C9 inhib	CYP2C9 activ	CYP2C19 inhib	PLAP act	CYP2C19 act
C=CCn1c(Cc2ccc(OC)cc2)nnc1SCC(N)=O	-65	1.6	22	1.2	0.8
CCCc1cc(C(=O)N/N=C/c2ccc(CC)s2)c2ccccc2n1	65*	0.3	-6	0.9	1.1
CCC1(C)C2(C#N)C(N)=NC(OC)(OC)C12C#N (stereo not drawn)	-18	1.2	-27	1	1.3
CCOC(=O)N1CCN(c2ccc(O)cc2)CC1	-4	1	-5	0.8	1
COc1ccccc1OC(=O)CN1C(=O)c2ccccc2C1=O	-18	1.2	-2	1.1	1
O=C(Cn1cc(C(=O)C2CC2)c2ccccc21)NCc1ccc2c(c1)OCO2	32	0.7	81*	1.1	0.2
CSC(=NC#N)N1CCN(c2cccc(Cl)c2)CC1	33	0.7	95*	0.9	0
CCOCCSc1nnc2nc(C)cc(C)n12	-16	1.2	-6	0.9	1.1
CCOC(=O)C1CCCN(C(=O)c2ccc(CS(=O)(=O)c3ccc(C)cc3)o2)C1 (stereo not drawn)	83*	0.2	11	1.3	0.9
CNC(=S)N1N=C(c2ccc(Br)cc2)CC1c1ccc(Br)cc1 (stereo not drawn)	95*	0.1	98*	0.9	0
CC1=C(C(=O)OC2CCCCCCC2)C(c2cccc(O)c2)NC(=O)N1 (stereo not drawn)	81*	0.2	81*	1.7	0.2
O=C(/C(=C/c1ccc(Cl)cc1)c1nc2ccccc2[nH]1)c1cccs1	99*	0	76*	1.3	0.2
CCCCS(=O)CC(COc1ccc(Cl)cc1)OC(=O)c1ccccc1 (stereo not drawn)	80*	0.2	95*	1.7	0
O=C(CSc1ncnc2nc[nH]c12)NCCc1ccccc1	-3	1	6	0.9	0.9
Cc1cc(C)c(S(=O)(=O)N2CCN(c3ccc([N+](=O)[O-])c(-n4nc(C)cc4C)c3)CC2)c(C)c1	60*	0.4	18	1.4	0.8
CCCCn1c(SCC(=O)NCCOC)nc2ccc(N3CCOCC3)cc2c1=O	43	0.6	39	1.2	0.6
CCOC(=O)CSC1=Nc2ccccc2C2=NC(CC(=O)NCc3cccs3)C(=O)N12 (stereo not drawn)	65*	0.4	8	1.1	0.9
Cc1cc(C)c(NC(=O)CSc2nc3c(c(=O)n2C)SC(C)C3)c(C)c1 (stereo not drawn)	82*	0.2	32	1	0.7
COc1ccc(OCC(=O)Nc2ccccc2OC)cc1	2	1	63*	0.9	0.4
CC(=O)Nc1c(O)nc(SCC(=O)Nc2c(C)cccc2C)[nH]c1=O	0	1	-8	0.8	1.1
COc1ccc(S(=O)(=O)N2CCC(C(=O)NCc3ccccn3)CC2)cc1Cl	-120	2.2*	32	1.5	0.7
CC(=O)c1c(C(C)=O)c(C)n(NC(=O)c2ccccc2O)c1C	86*	0.1	-12	1	1.1
O=C(NCc1ccc(F)cc1)C1CCCN(S(=O)(=O)c2cccnc2)C1 (stereo not drawn)	28	0.7	19	1	0.8
O=C(CSc1cccs1)Nc1ccc2ccccc2c1	64*	0.4	60*	1	0.4
CCN(CCC(=O)Nc1cc(OC)cc(OC)c1)Cc1ccccc1	9	0.9	23	1.4	0.8
SMILES	CYP2C9 inhib	CYP2C9 activ	CYP2C19 inhib	PLAP act	CYP2C19 act
Cc1ccc(C(=O)CN(C(=O)c2ccc(Cl)cc2)N2C(=O)c3ccccc3C2=O)cc1	43	0.6	10	1	0.9
Cc1onc(-c2ccccc2)c1C(=O)n1nnc2ccccc21	56*	0.4	37	0.9	0.6
CCn1c(=O)c(C(=O)NCc2ccccn2)c(O)c2ccccc21	-55	1.5	22	1.6	0.8
Cc1noc(C)c1CSc1cc(C)c2ccccc2n1	55*	0.5	86*	1.1	0.1
Cc1noc(C)c1C(=O)OCC(=O)NC(c1ccccc1)c1ccccc1	12	0.9	9	1	0.9
CCOc1ccc(S(=O)(=O)N(CC(=O)Nc2cc(C)on2)Cc2ccccc2Cl)cc1	82*	0.2	71*	1.1	0.3
O=C1c2ccc(Oc3ccc4c(c3)C(=O)N(CCCCO)C4=O)cc2C(=O)N1CCCCO	86*	0.1	84*	1.3	0.2
Cc1nc2ccc(S(=O)(=O)NCC(=O)N3CCC(C)CC3)cc2s1	14	0.9	50*	0.9	0.5

High-throughput results: PubChem BioAssay, Sanford-Burnham Center for Chemical Genomics
